Reference: PubChem BioAssay (EPA / NIEHS)
Inconclusive results are not listed. Active and inactive are the calls of the source. Rule for the calls, unless noted: active = hit-call score of the fitted dose curve at least 0.9, where 1 is the maximum; inconclusive = response in the unintended direction; inactive = score below 0.9.

Key:
[1] = target: Agonist Androgen Response Element (ARE), AR (gene 367) (UniProt P10275); experiment: OT_AR_ARELUC_AG_1440: Odyssey Thera (OT) 24-hour CHO-K1 Luciferase Assay for Agonist Androgen Response Element (ARE) (AID 2283379)
In short: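 Agonist mode, 24 h exposure in CHO-K1 ARE-luciferase cells; values reflect luminescence induction over vehicle.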

[2] = target: Peroxisome proliferator-activated receptor gamma (Homo sapiens) (UniProt P37231); experiment: OT_PPARg_PPARgSRC1_0480: Odyssey Thera (OT) 8-hour Protein-Complementation Assay for Peroxisome Proliferator-activated Receptor Gamma / SRC-1 Co-activator (AID 2283387);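 note: nuclear to cytoplasmic split Venus YFP fluorescence ratio reporting PPARg SRC-1 interaction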
In short: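 HEK293T transiently transfected with PPARg and SRC-1 fused to Venus YFP fragments, compounds 8 h at 37C. Fixed, Draq5-stained cells imaged; nuclear/cytoplasmic 488 nm fluorescence ratio over at least 350 cells per image; gain fitted versus DMSO.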

[3] = target: Peroxisome proliferator-activated receptor gamma (Homo sapiens) (UniProt P37231); experiment: OT_PPARg_PPARgSRC1_1440: Odyssey Thera (OT) 24-hour Protein-Complementation Assay for Peroxisome Proliferator-activated Receptor Gamma/ SRC-1 Co-activator (AID 2283388)
In short: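 Readout: nuclear-to-cytoplasmic 488 nm fluorescence ratio, ≥350 cells per image, 8 images per well, after 24 h compound exposure of HEK293T expressing PPARg/SRC-1 split-YFP fusions. Activity fitted in positive direction against DMSO.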

[4] = target: Estrogen receptor beta (Homo sapiens) (UniProt Q92731); experiment: OT_ER_ERbERb_1440: Odyssey Thera (OT) 24-hour HEK293T Protein-Complementation Assay for Estrogen Receptor-beta/-beta Homodimer (AID 2283380);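 note: fluorescence gain from ER beta LBD homodimer complementation read by laser scanning cytometry; scored as signal increase over DMSO baseline for both agonists and antagonists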
In short: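 Fluorescence increase, nuclear for agonists or whole-cell for antagonists, relative to DMSO vehicle, quantified by laser scanning cytometer after fixation and Draq5 staining. Readout from 24 h treatment of HEK293T cells carrying complementation-paired ER beta LBD (aa 310-547).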

[5] = target: Bile acid receptor (Homo sapiens) (UniProt Q96RI1); experiment: OT_FXR_FXRSRC1_0480: Odyssey Thera (OT) 8-hour HEK293T Protein-Complementation Assay for Farnesoid X receptor/SRC-1 Co-activator (AID 2283383)
In short: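 Human kidney HEK293T cells carried FXR/SRC-1 fragment-complementation constructs. Compounds were added and incubated 8 h. Reporter reassembly upon receptor–co-activator interaction was then quantified by fluorescence, with curves fitted in the positive direction relative to DMSO.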

[6] = target: Bile acid receptor (Homo sapiens) (UniProt Q96RI1); experiment: OT_FXR_FXRSRC1_1440: Odyssey Thera (OT) 24-hour HEK293T Protein-Complementation Assay for Farnesoid X receptor/SRC-1 Co-activator (AID 2283384)
In short: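 Compounds are applied to human kidney HEK293T cells expressing bait and prey fused to reporter protein fragments; after 24 h, reconstituted reporter fluorescence is measured. Activity is fitted as signal gain over DMSO.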

[7] = target: Retinoic acid receptor RXR-alpha (Homo sapiens) (UniProt P19793); experiment: OT_NURR1_NURR1RXRa_0480: Odyssey Thera (OT) 8-hour HEK293T Protein Complementation Assay for Nurr1/retinoid X receptor (RXR) (AID 2283385)
In short: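 8 h compound exposure, HEK293T; Nurr1/RXRα fragment complementation; fluorescence intensity; positive fitting direction vs DMSO baseline.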

[8] = target: Retinoic acid receptor RXR-alpha (Homo sapiens) (UniProt P19793); experiment: OT_NURR1_NURR1RXRa_1440: Odyssey Thera (OT) 24-hour HEK293T Protein Complementation Assay for Nurr1/retinoid X receptor (RXR) (AID 2283386)
In short: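 Interaction of Nurr1 with RXRα brings fused reporter fragments together in human HEK293T cells, restoring a functional reporter. Fluorescence intensity is measured 24 h after chemical treatment, and values are analysed in the positive direction against DMSO.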

[9] = CEETOX_H295R_11DCORT: CeeTox H295R High-throughput Steroidogenesis Assay for 11-Deoxycortisol (11DCORT) (AID 2283432; active = hit-call score of the fitted dose curve at least 0.9, where 1 is the maximum; inactive = score below 0.9;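 for AC50: human adrenal H295R cells prestimulated with 10 µM forskolin for 48 h; 11-deoxycortisol secreted into the medium measured by LC-MS/MS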); conditions: actives raise or lower the signal
In short: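 H295R cells prestimulated 48 h with 10 uM forskolin, then exposed 48 h to chemical in 0.1% DMSO. 11-Deoxycortisol in medium quantified by HPLC-MS/MS after MTBE extraction; bidirectional fit versus DMSO. MTT viability read in same wells.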

[10] = CEETOX_H295R_OHPREG: CeeTox H295R High-throughput Steroidogenesis Assay for OH-Pregnenolone (OHPREG) (AID 2283434; active = hit-call score of the fitted dose curve at least 0.9, where 1 is the maximum; inactive = score below 0.9); conditions: actives raise or lower the signal
In short: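 Hormone levels in spent medium were measured by tandem mass spectrometry following liquid-liquid extraction. Cells (H295R) had been forskolin-stimulated (10 uM, 48 h) before a 48 h chemical exposure at 0.1% DMSO, with activity fitted in both directions against DMSO.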

[11] = CEETOX_H295R_CORTIC: CeeTox H295R High-throughput Steroidogenesis Assay for Corticosterone (CORTIC) (AID 2283437; active = hit-call score of the fitted dose curve at least 0.9, where 1 is the maximum; inactive = score below 0.9;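 note: corticosterone secreted into medium quantified by mass spectrometry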); conditions: actives raise or lower the signal
In short: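 Corticosterone secreted into medium is measured by reverse-phase HPLC with tandem MS following liquid-liquid extraction. Cells are forskolin-stimulated (10 uM, 48 h) before 48 h test exposure; activity fitted in both directions against DMSO.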

[12] = CEETOX_H295R_CORTISOL: CeeTox H295R High-throughput Steroidogenesis Assay for Cortisol (AID 2283438; active = hit-call score of the fitted dose curve at least 0.9, where 1 is the maximum; inactive = score below 0.9;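 note: cortisol secreted into medium quantified by LC-MS/MS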); conditions: actives raise or lower the signal
In short: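 Forskolin 10 uM 48 h prestim → test cmpd in DMSO (0.1% final) 48 h → medium MTBE-extracted → LC-MS/MS cortisol vs 7-pt std curve. Gain/loss of signal fitted vs DMSO. MTT viability in same wells.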

[13] = target: Estrogen receptor (Homo sapiens) (UniProt P03372); experiment: OT_ERa_GFPERaERE_0480: Odyssey Thera (OT) 8-hour HeLa Transcription Induction Assay for Estrogen Receptor (AID 2283381; active = hit-call score of the fitted dose curve at least 0.9, where 1 is the maximum; inactive = score below 0.9)
In short: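 Fluorescent reporter signal, imaged by microscopy and scored with image-analysis algorithms, was taken 8 h after chemical dosing of HeLa cells; activity was fitted upward relative to DMSO.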

[14] = target: Estrogen receptor (Homo sapiens) (UniProt P03372); experiment: OT_ERa_GFPERaERE_0120: Odyssey Thera (OT) 2-hour HeLa Transcription Induction Assay for Estrogen Receptor (AID 2283382)
In short: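 HeLa, 384-well, 2 h chemical exposure; GFP reporter induction (ERE), fluorescence microscopy; high content image analysis; positive fitting direction vs DMSO.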

[15] = CEETOX_H295R_ANDR: CeeTox H295R High-throughput Steroidogenesis Assay for Androstenedione (ANDR) (AID 2283436; active = hit-call score of the fitted dose curve at least 0.9, where 1 is the maximum; inactive = score below 0.9;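 note: human H295R adrenal cells exposed for 48 h with androstenedione measured in medium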); conditions: actives raise or lower the signal
In short: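 Read-out is androstenedione secreted into medium, measured by tandem mass spectrometry after liquid-liquid extraction. Cells were H295R, dosed for 48 h per modified OECD 456; activity fitted in both directions relative to DMSO.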

Measured: AC50

Sequence of Bile acid receptor (Homo sapiens) (Q96RI1 whole entry, looked up, the tested form may be a part): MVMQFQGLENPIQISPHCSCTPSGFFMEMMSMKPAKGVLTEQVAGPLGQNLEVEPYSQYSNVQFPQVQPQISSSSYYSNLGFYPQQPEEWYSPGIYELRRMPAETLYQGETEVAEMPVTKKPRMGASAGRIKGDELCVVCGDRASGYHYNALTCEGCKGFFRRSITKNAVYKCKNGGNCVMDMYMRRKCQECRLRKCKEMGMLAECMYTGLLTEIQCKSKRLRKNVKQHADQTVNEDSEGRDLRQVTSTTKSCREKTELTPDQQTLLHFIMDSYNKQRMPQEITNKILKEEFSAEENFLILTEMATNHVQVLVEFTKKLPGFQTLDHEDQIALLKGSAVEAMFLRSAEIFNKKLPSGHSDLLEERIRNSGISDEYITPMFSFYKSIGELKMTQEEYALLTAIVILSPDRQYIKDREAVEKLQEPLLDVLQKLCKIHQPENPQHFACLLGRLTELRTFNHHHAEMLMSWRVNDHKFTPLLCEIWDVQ
Sequence of Estrogen receptor beta (Homo sapiens) (Q92731 whole entry, looked up, the tested form may be a part): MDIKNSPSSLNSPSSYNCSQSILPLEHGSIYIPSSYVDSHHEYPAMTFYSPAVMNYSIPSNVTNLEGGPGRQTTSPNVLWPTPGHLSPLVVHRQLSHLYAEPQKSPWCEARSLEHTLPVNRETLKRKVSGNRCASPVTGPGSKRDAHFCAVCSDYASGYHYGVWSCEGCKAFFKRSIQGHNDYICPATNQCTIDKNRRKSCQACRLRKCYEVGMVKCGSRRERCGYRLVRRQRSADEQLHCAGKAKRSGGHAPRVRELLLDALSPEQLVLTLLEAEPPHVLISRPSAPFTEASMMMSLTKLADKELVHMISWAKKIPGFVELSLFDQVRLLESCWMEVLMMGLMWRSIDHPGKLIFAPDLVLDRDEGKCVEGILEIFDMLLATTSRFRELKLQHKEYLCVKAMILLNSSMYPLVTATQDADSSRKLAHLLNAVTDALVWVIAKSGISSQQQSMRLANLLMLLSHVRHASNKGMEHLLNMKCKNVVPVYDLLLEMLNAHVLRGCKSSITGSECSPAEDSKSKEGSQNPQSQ
Sequence of Estrogen receptor (Homo sapiens) (P03372 whole entry, looked up): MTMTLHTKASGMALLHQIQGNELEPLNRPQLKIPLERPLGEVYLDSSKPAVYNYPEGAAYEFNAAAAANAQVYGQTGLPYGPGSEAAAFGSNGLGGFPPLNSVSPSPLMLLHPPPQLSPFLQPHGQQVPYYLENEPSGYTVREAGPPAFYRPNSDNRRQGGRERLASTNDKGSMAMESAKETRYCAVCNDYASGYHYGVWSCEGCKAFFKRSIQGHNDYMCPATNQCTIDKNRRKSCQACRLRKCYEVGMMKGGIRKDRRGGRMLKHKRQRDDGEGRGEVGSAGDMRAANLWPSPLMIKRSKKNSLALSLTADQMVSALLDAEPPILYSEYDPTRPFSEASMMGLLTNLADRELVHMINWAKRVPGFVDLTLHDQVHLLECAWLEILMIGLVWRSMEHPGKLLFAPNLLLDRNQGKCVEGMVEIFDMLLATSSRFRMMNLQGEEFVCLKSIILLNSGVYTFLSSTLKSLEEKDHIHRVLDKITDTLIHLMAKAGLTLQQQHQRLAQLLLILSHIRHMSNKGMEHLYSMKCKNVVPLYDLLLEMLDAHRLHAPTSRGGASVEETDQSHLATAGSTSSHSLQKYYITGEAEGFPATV
Sequence of Retinoic acid receptor RXR-alpha (Homo sapiens) (P19793 whole entry, looked up, the tested form may be a part): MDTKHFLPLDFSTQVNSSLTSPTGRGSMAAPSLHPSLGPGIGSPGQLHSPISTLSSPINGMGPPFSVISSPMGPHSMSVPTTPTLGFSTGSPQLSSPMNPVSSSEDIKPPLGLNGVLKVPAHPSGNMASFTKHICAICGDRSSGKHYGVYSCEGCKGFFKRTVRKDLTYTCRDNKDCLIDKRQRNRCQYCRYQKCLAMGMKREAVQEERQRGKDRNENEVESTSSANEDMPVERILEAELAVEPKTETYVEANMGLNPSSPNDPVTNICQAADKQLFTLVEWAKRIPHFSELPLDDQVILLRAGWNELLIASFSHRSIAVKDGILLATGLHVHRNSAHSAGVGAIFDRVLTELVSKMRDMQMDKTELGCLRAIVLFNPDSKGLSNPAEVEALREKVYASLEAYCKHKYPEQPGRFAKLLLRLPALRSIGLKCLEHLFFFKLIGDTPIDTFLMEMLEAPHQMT
Sequence of Peroxisome proliferator-activated receptor gamma (Homo sapiens) (P37231 whole entry, looked up, the tested form may be a part): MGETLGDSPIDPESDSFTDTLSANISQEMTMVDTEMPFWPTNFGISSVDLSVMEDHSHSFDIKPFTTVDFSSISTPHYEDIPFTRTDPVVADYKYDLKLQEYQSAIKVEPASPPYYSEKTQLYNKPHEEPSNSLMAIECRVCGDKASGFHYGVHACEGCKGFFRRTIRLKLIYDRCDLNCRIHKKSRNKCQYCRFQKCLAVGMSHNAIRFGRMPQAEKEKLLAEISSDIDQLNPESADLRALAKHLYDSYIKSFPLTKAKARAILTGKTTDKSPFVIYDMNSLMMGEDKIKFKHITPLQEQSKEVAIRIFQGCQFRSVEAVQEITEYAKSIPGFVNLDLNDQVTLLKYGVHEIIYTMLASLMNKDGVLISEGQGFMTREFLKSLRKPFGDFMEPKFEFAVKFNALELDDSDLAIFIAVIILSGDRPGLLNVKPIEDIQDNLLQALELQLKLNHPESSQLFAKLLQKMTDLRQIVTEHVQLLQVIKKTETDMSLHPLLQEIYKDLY
Sequence of Agonist Androgen Response Element (ARE), AR (gene 367) (P10275 whole entry, looked up): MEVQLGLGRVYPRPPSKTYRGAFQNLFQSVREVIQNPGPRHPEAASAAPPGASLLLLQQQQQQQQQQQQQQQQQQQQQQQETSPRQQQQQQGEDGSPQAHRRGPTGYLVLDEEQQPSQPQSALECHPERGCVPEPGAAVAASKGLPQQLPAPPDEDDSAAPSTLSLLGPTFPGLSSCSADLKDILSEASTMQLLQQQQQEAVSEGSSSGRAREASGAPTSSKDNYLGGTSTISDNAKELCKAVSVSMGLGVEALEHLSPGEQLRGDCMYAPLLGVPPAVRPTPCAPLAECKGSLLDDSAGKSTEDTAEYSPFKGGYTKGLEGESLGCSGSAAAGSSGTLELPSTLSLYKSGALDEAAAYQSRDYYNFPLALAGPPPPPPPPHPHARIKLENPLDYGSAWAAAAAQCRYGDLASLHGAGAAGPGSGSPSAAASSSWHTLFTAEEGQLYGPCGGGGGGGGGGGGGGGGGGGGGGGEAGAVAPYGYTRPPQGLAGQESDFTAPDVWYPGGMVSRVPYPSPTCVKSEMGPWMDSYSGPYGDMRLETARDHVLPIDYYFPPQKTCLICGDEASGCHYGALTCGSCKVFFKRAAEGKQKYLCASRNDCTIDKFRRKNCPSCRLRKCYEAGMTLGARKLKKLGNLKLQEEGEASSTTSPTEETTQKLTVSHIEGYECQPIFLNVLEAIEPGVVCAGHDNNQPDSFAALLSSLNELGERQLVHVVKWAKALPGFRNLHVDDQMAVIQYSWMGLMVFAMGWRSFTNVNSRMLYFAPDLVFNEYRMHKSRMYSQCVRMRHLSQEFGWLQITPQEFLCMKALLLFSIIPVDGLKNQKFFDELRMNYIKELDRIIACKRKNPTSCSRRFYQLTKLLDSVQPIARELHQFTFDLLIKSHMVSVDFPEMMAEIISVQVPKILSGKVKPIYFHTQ

CCCCCCCCC=CCCCCCCCC1=NCCN1CCO
inactive: [1] | [2] | [3]

CCCCCCCCN1CCCC1=O
active: [5] 50 µM
inactive: [4] | [6] | [7] | [8] | [3] | [9] | [10] | [11] | [12]

CSCCC=O
inactive: [4] | [5] | [6] | [7] | [2] | [3]

Cc1cc(=O)oc2cc(N(C)C)ccc12
active: [5] 50 µM | [6] 50 µM | [10] 45.6 µM
inactive: [4] | [7] | [8] | [3] | [9] | [11] | [12]

CCOC(=O)c1ccc(N)cc1
active: [6] 20.2 µM | [8] 31.8 µM
inactive: [4] | [5] | [7] | [2] | [3]

CC(=O)O[C@@H]1CC2CCC1(C)C2(C)C (stereo not given in full)
inactive: [4] | [5] | [7] | [8] | [2] | [3]

C=C(C)C(=O)OCCOC1CC2CC1C1C=CCC21 (stereo not given)
active: [5] 72.3 µM
inactive: [4] | [6] | [7] | [3]

CCCCCCCCc1ccc(S(=O)(=O)O)cc1
inactive: [4] | [5] | [6] | [2] | [3]

O=C(Nc1ccc2c(O)c(N=Nc3ccc(N=Nc4ccc(S(=O)(=O)O)cc4)cc3)c(S(=O)(=O)O)cc2c1)c1ccccc1
inactive: [4] | [13] | [14] | [7] | [8] | [3]

CCCCCCCCCC(=O)OC
inactive: [4] | [5] | [6] | [8] | [2] | [3]

C=C1CC[C@H](O)C/C1=C/C=C1\CCC[C@]2(C)[C@@H]([C@H](C)/C=C/[C@H](C)C(C)C)CC[C@@H]12
inactive: [4] | [7] | [8] | [3] | [11]
active: [5] 36.8 µM | [9] 19.8 µM | [10] 4.66 µM | [12] 42.5 µM

CCCCCC(C=O)=Cc1ccccc1
inactive: [4] | [5] | [6] | [7] | [3]

Cc1ccc(S(=O)(=O)Oc2ccc(N=Nc3ccc(-c4ccc(N=Nc5c(O)ccc6cc(S(=O)(=O)O)cc(S(=O)(=O)O)c56)c(C)c4)cc3C)cc2)cc1
inactive: [4] | [6] | [8] | [2] | [3]
active: [7] 35 µM

CCCCCCCCCCCCN1CCCCCC1=O
active: [5] 11.3 µM | [7] 44.3 µM
inactive: [4] | [3]

CCC1(C)NC(=O)NC1=O (stereo not given)
inactive: [4] | [5] | [8] | [2] | [3]

O=C1NC2NC(=O)NC2N1 (stereo not given)
inactive: [5] | [6] | [7] | [8] | [2] | [3]
active: [4] 7.06 µM

Nc1ccccc1[N+](=O)[O-]
inactive: [4] | [5] | [6] | [7] | [8] | [3]

C=CC(C)(O)CCC=C(C)C (stereo not given)
inactive: [4] | [5] | [6] | [7] | [2] | [3]

c1ccc(Oc2ccccc2)cc1
inactive: [4] | [5] | [7]

O=C(CC(=O)c1ccccc1)c1ccccc1
active: [4] 85.9 µM | [8] 81.5 µM
inactive: [5] | [6] | [7] | [3]

CC(C=O)Cc1ccc(C(C)(C)C)cc1 (stereo not given)
inactive: [4] | [6] | [7] | [8] | [3]

C1=CC2C3C=CC(C3)C2C1 (stereo not given)
inactive: [4] | [5] | [7] | [8] | [3]

CC1CC(O)CC(C)(C)C1 (stereo not given)
inactive: [6]

CC(CN=Cc1ccccc1O)N=Cc1ccccc1O (stereo not given)
inactive: [10] | [11]
active: [9] 3.89 µM | [12] 4.06 µM

CC(C)Nc1nc(N)nc(Cl)n1
inactive: [9] | [10] | [11] | [12]

O=c1c(O)c(-c2ccc(O)cc2)oc2cc(O)cc(O)c12
inactive: [5] | [7] | [8] | [3]
active: [6] 19.8 µM

CC(C)NCC(O)COc1ccc(CC(N)=O)cc1 (stereo not given)
inactive: [13] | [14] | [7] | [8] | [2] | [3]

CCC(C)c1cc([N+](=O)[O-])cc([N+](=O)[O-])c1OC(=O)OC(C)C (stereo not given)
inactive: [9] | [10] | [15] | [11] | [12]

COc1ccc(N=Nc2cc(C)c(N=Nc3ccc(S(=O)(=O)O)cc3)cc2OC)cc1
inactive: [4] | [3] | [9] | [10] | [11] | [12]

CCCCCCCC/C=C\CCCCCCCC(=O)OCC
inactive: [7] | [3]

CCCCCCC(CO)CCCC (stereo not given)
inactive: [7] | [8] | [3]

COCCc1ccc(OCC(O)CNC(C)C)cc1 (stereo not given)
active: [9] 28.6 µM
inactive: [10] | [11] | [12]

CCOc1ccc(N=Nc2ccc(C=Cc3ccc(N=Nc4ccc(OCC)cc4)cc3S(=O)(=O)O)c(S(=O)(=O)O)c2)cc1
inactive: [7] | [8] | [2] | [3]
